# According to PubChem BioAssay (NCATS):
# Several values for one entry are separate records, joined by “and”; a condition that tells them apart may be missing. Equal entries are not always repeated. Unmarked numbers belong to inactive results. Records with an inconclusive call do not appear. Where a call stands in place of a potency, no number is given. Activity calls are given as the source filed them. Unless noted, calls follow the shape of the dose curve; as a rule, active = well fitted curve in the direction sought with a large enough effect; inconclusive = small, poorly fitted or top-dose-only effect, or another doubt; inactive = no such curve, though single readings can be large; an effect the other way counts as inactive or inconclusive.
# Assays:
# [1] = target: Cytochrome P450 1A2 (Homo sapiens) (UniProt P05177); assay: p450-cyp1a2 (AID 410; calls by dose curve; also: potency is read from the fitted curve at half-maximal effect)
# Chain of Cytochrome P450 1A2 (Homo sapiens) (P05177 whole entry, looked up): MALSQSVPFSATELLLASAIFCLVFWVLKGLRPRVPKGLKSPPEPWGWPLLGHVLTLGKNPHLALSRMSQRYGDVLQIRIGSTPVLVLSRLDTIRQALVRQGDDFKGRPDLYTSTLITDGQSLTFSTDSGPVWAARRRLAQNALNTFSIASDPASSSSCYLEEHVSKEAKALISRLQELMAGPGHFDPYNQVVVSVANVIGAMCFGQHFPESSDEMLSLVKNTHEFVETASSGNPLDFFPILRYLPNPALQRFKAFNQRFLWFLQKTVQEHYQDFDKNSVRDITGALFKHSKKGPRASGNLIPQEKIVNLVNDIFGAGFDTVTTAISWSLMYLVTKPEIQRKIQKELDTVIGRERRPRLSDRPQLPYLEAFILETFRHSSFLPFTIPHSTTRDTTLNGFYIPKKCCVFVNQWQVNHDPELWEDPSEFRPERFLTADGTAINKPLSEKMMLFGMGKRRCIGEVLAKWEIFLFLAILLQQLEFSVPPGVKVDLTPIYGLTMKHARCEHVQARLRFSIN
# Summary of the method: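 20nM CYP1A2, 100uM Luciferin-ME (=Km), 100mM KPO4; cpd 10 min RT; +NADPH regen, 60 min RT; stop/detect 20 min; luminescence. Normalized to furafylline 57 uM = full inhibition.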
# [2] = NFAT Signaling Pathway (AID 444; active = well fitted curve in either direction with a large enough effect, not every such curve was filed as active;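 also: carbachol stimulus at about its EC50 of 1 µM final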); conditions: Jurkat NFAT-bla M1, carbachol, beta-lactamase ratio, 5 h
# Summary of the method: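 Jurkat cells with NFAT-driven β-lactamase reporter and co-expressed M1 receptor, stimulated with carbachol (final 1 uM, ~EC50), compound titration, 5 h at 37 °C. CCF4 loaded 1 h at RT; 460/530 nm ratio gave %activity and AC50.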
# [3] = Stat Signaling Pathway (AID 446; active = well fitted curve in either direction with a large enough effect, not every such curve was filed as active;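 also: ME-180 cervical cancer cells given 40 pM IL-6 alongside compound; SIE-controlled beta-lactamase reporter measured as 460/530 nm FRET emission ratio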); conditions: ME-180 (cervical carcinoma) SIE beta-lactamase reporter, IL-6 stimulated, 5 h
# Summary of the method: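 Compound effects on IL-6-induced STAT reporter activity were measured in ME-180 cells. After overnight culture, cells were co-treated with 40 pM IL-6 for 5 hrs before beta-lactamase substrate loading at room temperature.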
# [4] = target: Glucocorticoid receptor (Homo sapiens) (UniProt P04150); assay: GR-GFP Redistribution (AID 450;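 active = compounds whose dose series gives a full or clear partial fitted curve of increased nuclear translocation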; also: potency is read from the fitted curve at half-maximal effect); conditions: U2OS GR-GFP nuclear translocation, laser cytometry, 2 h
# Chain of Glucocorticoid receptor (Homo sapiens) (P04150 whole entry, looked up, the tested form may be a part): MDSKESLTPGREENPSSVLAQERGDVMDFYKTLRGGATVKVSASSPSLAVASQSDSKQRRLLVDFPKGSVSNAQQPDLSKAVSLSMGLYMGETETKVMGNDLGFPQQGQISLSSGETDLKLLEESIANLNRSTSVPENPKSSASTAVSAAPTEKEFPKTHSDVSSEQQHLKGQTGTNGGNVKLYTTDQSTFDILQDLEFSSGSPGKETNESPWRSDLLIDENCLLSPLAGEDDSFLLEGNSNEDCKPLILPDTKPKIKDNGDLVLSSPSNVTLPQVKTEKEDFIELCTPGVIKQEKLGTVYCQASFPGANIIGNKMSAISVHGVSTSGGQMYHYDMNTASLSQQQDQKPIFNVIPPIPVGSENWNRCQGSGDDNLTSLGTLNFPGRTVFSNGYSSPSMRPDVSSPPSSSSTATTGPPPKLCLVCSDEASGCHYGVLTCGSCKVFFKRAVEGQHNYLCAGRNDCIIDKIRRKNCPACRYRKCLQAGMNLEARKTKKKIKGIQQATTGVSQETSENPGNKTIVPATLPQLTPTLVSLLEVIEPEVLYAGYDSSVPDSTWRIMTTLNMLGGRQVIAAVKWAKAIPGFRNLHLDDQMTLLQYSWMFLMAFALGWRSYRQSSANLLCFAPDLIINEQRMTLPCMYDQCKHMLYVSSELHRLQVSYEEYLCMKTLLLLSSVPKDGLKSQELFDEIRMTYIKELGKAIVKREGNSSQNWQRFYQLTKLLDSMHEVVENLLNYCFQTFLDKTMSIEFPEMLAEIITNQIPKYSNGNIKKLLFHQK
# [5] = target: Glucocorticoid receptor (Homo sapiens) (UniProt P04150); assay: GR-EFC Redistribution (AID 451; calls by dose curve; also: potency is read from the fitted curve at half-maximal effect); conditions: CHO-K1 GR-EFC translocation, beta-gal luminescence, 2 h
# Summary of the method: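 CHO-K1 cells expressing nuclear EA and GR-ED fragments of b-gal; compounds titrated up to 46 uM final, 2 h at 37 C. GR nuclear translocation read as complemented b-gal luminescence after 1 h RT detection.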
# [6] = target: Mitogen-activated protein kinase 10 (Mus musculus) (UniProt Q61831); assay: JNK3 AlphaScreen Assay (AID 530; active = well fitted curve in either direction with a large enough effect, not every such curve was filed as active;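 also: kinase came from lysate of stimulated human HepG2 cells; signal reports phosphorylation of biotinylated GST-cJun 1-79 at Ser73 with 10 µM ATP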)
# Summary of the method: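 HepG2 lysate (IL-1b/TNFa pre-activated) + biotin-GST-cJun 1-79 + anti-pSer73 cJun; cpd titration, 15 min RT; ATP 10 uM start; Tris pH 7.6, MgCl2, DTT, vanadate; beads in EDTA buffer; AlphaScreen.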
# [7] = target: 3',5'-cyclic-AMP phosphodiesterase 4B (Homo sapiens) (UniProt Q07343); assay: qHTS Assay for Inhibitors of PDE-IV (AID 607; active = well fitted activation curve with a large enough effect in the main read-out, with a control signal flat, not every such curve was filed as active)
# Chain of 3',5'-cyclic-AMP phosphodiesterase 4B (Homo sapiens) (Q07343 whole entry, looked up): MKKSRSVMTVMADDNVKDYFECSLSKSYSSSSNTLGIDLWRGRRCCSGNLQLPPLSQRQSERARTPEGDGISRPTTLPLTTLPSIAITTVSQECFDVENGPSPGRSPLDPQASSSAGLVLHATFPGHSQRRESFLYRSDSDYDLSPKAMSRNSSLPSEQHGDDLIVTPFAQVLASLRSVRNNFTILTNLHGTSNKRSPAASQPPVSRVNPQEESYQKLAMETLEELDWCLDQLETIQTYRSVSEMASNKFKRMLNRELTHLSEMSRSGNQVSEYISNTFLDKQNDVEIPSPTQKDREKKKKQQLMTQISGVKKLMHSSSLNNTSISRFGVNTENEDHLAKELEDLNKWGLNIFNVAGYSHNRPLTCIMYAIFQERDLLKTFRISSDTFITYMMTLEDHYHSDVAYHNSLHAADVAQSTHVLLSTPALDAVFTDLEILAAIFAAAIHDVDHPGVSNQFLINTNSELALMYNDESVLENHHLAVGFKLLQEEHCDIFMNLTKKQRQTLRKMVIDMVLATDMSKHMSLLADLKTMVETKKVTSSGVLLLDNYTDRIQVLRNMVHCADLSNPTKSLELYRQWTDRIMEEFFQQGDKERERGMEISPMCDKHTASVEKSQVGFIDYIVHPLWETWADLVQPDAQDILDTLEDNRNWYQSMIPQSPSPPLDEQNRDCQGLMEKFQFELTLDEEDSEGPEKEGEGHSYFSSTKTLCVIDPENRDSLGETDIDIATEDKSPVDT
# Summary of the method: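 ACTOne HEK293 cells carry a modified cAMP-gated CNG channel and express endogenous PDE4; plated 1000 cells/well, compounds up to 22.9 uM final. Membrane-potential dye fluorescence (ex 535/em 590) was read; parental cells received 10 uM forskolin + 100 uM RO 20-1724.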
# [8] = target: Guanine nucleotide-binding protein G(i) subunit alpha-1 (Homo sapiens) (UniProt P63096); assay: qHTS Assay for Inhibitors of RGS12 GoLoco Motif Activity (Green Fluorophore) (AID 879);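 also: negative values mean loss of peptide binding seen as reduced polarization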
# Chain of Guanine nucleotide-binding protein G(i) subunit alpha-1 (Homo sapiens) (P63096 whole entry, looked up): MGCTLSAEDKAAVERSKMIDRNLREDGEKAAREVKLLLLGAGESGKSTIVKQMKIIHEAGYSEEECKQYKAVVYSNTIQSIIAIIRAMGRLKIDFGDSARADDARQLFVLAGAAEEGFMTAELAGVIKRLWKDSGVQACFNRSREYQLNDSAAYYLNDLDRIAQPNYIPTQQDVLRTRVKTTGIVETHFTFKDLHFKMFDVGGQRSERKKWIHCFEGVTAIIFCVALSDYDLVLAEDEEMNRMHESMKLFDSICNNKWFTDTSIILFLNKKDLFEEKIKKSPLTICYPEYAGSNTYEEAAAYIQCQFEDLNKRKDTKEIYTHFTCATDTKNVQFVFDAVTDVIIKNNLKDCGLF
# Summary of the method: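 A drop in FITC polarization marked displacement of the FITC-tagged RGS12 GoLoco peptide (10 nM) from Gαi1 (50 nM). Compounds were incubated 10 min at room temperature in Tris pH 7.5 buffer containing 150 mM NaCl, 0.1 mM GDP and 0.05% NP40; unlabeled peptide titration served as control.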
# [9] = target: Pyruvate kinase (Leishmania mexicana) (UniProt Q27686); assay: qHTS Validation Assay for Inhibitors of Leishmania Mexicana Pyruvate Kinase (AID 945)
# Chain of Pyruvate kinase (Leishmania mexicana) (Q27686 2-499 E452W): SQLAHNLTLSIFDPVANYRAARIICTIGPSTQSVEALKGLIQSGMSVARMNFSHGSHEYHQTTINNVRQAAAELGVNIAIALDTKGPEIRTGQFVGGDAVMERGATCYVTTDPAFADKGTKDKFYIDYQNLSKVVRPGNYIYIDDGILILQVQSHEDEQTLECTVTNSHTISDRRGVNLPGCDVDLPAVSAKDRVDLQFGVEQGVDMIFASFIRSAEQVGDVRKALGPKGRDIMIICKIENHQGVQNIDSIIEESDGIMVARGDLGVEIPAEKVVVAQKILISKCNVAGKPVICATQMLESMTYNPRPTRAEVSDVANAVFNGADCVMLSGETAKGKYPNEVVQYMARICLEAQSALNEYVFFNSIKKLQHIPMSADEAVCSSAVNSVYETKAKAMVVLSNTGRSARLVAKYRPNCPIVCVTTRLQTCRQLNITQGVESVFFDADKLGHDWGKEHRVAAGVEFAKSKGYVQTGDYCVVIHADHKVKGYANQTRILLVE
# Summary of the method: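 The enzyme is a highly purified E451W mutant of LmPYK used at 0.2 nM. It converts 0.5 mM PEP and 0.1 mM ADP over 1 h at room temperature; product ATP is quantified by luciferase luminescence relative to DMSO controls.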
# [10] = target: Pyruvate kinase PKM (Homo sapiens) (UniProt P14618); assay: qHTS Assay for Activators of Human Muscle Pyruvate Kinase (AID 954; active = well fitted curve in the direction sought with a large enough effect, not every such curve was filed as active)
# Chain of Pyruvate kinase PKM (Homo sapiens) (P14618 whole entry, looked up): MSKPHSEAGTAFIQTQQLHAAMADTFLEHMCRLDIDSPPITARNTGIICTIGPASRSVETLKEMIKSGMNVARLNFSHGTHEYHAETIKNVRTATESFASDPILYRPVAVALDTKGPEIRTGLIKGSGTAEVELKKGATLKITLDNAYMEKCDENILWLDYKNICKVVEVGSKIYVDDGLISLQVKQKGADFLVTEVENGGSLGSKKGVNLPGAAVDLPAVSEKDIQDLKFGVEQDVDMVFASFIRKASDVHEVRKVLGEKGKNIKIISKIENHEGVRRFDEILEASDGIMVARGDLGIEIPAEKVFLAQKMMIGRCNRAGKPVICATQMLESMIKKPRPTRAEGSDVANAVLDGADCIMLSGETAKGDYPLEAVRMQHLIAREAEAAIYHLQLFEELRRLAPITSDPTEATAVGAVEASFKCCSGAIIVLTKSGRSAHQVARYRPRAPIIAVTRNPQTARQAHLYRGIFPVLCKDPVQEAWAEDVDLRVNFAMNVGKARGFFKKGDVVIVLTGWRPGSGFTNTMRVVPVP
# Summary of the method: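 A coupled luminescent readout tracked ATP made from ADP by purified PKM2. Final conditions included 0.1 nM enzyme, PEP and ADP at 0.5 and 0.1 mM, pH 7.2 imidazole buffer with BSA, and a one-hour room-temperature reaction.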
# [11] = target: Alpha-galactosidase A (Homo sapiens) (UniProt P06280); assay: Counterscreen for Glucocerebrosidase Inhibitors: qHTS Assay for Human alpha-Galactosidase at pH 4.5 (AID 992)
# Chain of Alpha-galactosidase A (Homo sapiens) (P06280 whole entry, looked up): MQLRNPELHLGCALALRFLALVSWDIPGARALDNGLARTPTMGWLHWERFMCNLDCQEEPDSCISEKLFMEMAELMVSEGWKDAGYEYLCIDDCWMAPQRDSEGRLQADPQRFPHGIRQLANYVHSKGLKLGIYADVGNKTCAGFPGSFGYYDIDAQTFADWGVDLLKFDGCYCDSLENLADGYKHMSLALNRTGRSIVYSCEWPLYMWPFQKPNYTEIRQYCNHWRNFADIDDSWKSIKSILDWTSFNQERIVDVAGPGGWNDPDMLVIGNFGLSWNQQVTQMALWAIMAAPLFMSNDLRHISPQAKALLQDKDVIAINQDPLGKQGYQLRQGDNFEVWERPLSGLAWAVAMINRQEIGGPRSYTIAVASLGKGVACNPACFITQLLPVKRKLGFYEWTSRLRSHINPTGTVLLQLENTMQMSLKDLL
# Summary of the method: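 Citrate buffer pH 4.5, Tween-20 0.005%. Enzyme 2 nM, substrate 80 uM, 20 min RT. Stop pH 10. Fluorescence Ex 365/Em 440. AC50 by Hill fit.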
# [12] = target: alpha-glucosidase (Oryza sativa, rice) (UniProt Q653V4); assay: Counterscreen for Glucocerebrosidase Inhibitors: qHTS Assay for Rice alpha-Glucosidase at pH 5.0 (AID 997)
# Summary of the method: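 Endpoint fluorogenic assay at pH 5.0: compounds (0.7 nM to 77 uM) titrated against 4 nM rice enzyme and 400 uM 4-MU-alpha-glucoside for 20 min at room temperature; NaOH/glycine stop, read ex 365/em 440 nm, Hill-fitted AC50.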
# [13] = target: DNA dC->dU-editing enzyme APOBEC-3G (Homo sapiens) (UniProt Q9HC16); assay: qHTS for inhibitors of Vif-A3G interactions: Validation (AID 588379)
# Chain of DNA dC->dU-editing enzyme APOBEC-3G (Homo sapiens) (Q9HC16 whole entry, looked up): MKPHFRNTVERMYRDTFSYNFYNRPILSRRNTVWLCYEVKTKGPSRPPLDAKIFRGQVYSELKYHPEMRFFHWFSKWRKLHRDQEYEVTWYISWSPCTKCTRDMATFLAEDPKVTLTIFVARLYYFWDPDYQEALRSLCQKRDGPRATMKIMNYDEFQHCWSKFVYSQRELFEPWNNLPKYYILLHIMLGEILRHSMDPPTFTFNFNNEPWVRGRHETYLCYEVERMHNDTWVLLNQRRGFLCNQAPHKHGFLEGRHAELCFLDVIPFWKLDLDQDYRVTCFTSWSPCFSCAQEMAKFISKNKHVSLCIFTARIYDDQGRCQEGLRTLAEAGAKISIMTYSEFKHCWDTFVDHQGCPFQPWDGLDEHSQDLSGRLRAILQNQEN
# Summary of the method: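 Yellow fluorescence (Ex 488, Em 500-530) of Vif-coexpressing HeLa A3G-eYFP cells, scanned by Acumen cytometer, reports blocked A3G degradation. Cells plated at 700/well overnight at 37 deg C before compound addition, then a further overnight compound incubation at 37 deg C.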
# [14] = test system: Zika virus NS2B-NS3 protease; assay: Primary screen GU AMC qHTS for Zika virus inhibitors (AID 1347154); also: nearly all actives have a fitted effect of over 70% in size
# Summary of the method: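 Unlinked Zika NS2B hydrophilic domain–NS3 protease complex at 25 nM in 10 mM Tris-HCl pH 8.0, 0.01% Tween 20, with an AMC peptide substrate. Fluorescence change (340/450 nm) over 15 min at room temperature, normalized to controls, fitted to 4-parameter Hill.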
# [15] = Primary qHTS for small molecule stabilizers of the endoplasmic reticulum resident proteome: Secreted ER Calcium Modulated Protein (SERCaMP) assay (AID 1508630)
# Summary of the method: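 The SH-SY5Y reporter protocol was run at 3 concentrations up to 38.3 uM (primary) or 11 concentrations (follow-up): 16 h compound, 100 nM thapsigargin for 4 h, then extracellular luciferase luminescence.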
# [16] = target: Cytochrome P450 2C19 (Homo sapiens) (UniProt P33261); assay: qHTS Assay for Inhibitors and Substrates of Cytochrome P450 2C19 (AID 899); also: nearly all actives have a fitted effect of over 60% in size
# Summary of the method: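 5 nM human CYP2C19 with 10uM Luciferin-H EGE (at KM) in 50mM KPO4, compound preincubated 10 min at 37C, then NADPH regeneration for 60 min at 37C. Luciferin read by luminescence after detection reagent; normalized to 57uM ketoconazole as full inhibition.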
# [17] = target: Cytochrome P450 3A4 (Homo sapiens) (UniProt P08684); assay: qHTS Assay for Activators of Cytochrome P450 3A4 (AID 885); also: nearly all actives have a fitted effect of over 65% in size
# Chain of Cytochrome P450 3A4 (Homo sapiens) (P08684 whole entry, looked up): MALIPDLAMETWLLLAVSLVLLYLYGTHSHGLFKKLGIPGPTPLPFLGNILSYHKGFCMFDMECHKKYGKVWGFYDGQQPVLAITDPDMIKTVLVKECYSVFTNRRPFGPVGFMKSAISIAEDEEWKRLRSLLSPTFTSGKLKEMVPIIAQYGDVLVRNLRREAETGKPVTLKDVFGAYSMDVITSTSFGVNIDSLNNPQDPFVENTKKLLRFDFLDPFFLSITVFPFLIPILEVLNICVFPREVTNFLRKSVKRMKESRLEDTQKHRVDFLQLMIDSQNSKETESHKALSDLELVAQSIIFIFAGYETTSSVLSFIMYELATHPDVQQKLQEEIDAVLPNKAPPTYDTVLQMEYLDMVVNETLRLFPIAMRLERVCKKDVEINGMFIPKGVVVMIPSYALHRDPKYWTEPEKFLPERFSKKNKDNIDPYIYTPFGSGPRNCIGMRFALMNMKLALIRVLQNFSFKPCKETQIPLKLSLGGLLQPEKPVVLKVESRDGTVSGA
# Summary of the method: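 CYP3A4 activity: Luciferin-PPXE O-dealkylation, 25uM substrate, 200mM KPO4, RT throughout. Read-out is luciferase luminescence; higher values reflect activation.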
# [18] = target: Cytochrome P450 2C9 (Homo sapiens) (UniProt P11712); assay: qHTS Assay for Inhibitors and Substrates of Cytochrome P450 2C9 (AID 883); also: nearly all actives have a fitted effect of over 60% in size
# Summary of the method: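 Human CYP2C9 (10nM) with Luciferin-H at 100uM (its KM) in 25mM KPO4; compound preincubated 10 min at 37C, then NADPH regeneration for 60 min at 37C. Luciferin read by luminescence after detection reagent; normalized to 57uM sulphaphenazole as full inhibition.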
# [19] = target: Ubiquitin carboxyl-terminal hydrolase 1 (Homo sapiens) (UniProt O94782); assay: Inhibitors of USP1/UAF1: Pilot qHTS (AID 504865);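 also: rhodamine fluorescence freed from ubiquitin-rhodamine substrate followed over time; top concentration of the series differs between compounds; nearly all actives have a fitted effect of over 35% in size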
# Summary of the method: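 Enzyme-free wells gave the negative control, while test wells held 1nM USP1/UAF1 preincubated with compound for 15 min at room temperature. Ub-Rho at 150nM final started the reaction, and fluorescence at 480/540 nm was recorded kinetically.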
smiles,measurement,setting,value
C=CCN1CCc2cc(O)c(O)cc2[C@H](c2ccccc2)C1,Potency,[1],inactive
same,"activity change, negative = inhibition",[2]; at 38 µM (top of the series),-18.1%
same,"activity, negative = inhibition",[3]; at 38 µM (top of the series),-21%
same,Potency,[4],> 46 µM
same,Potency,[5],> 46 µM
same,Potency,[6],inactive
same,Potency,[7],inactive
same,outcome,[8],inactive
same,Potency,[9],inactive
same,outcome,[10],inactive
same,outcome,[11],inactive
same,outcome,[12],inactive
same,Potency,[13],inactive
same,Potency,[14],inactive
same,Potency,[15],inactive
C[C@@H](C[C@H](N)C(=O)O)C(=O)O,"activity change, negative = inhibition",[1],-18.7% [at 11.4 µM]
same,"activity change, negative = inhibition",[2]; at 7.69 µM (top of the series),21.8%
same,"activity, negative = inhibition",[3]; at 7.69 µM (top of the series),15.7%
same,Potency,[4],> 46 µM
same,Potency,[5],> 9.22 µM
same,"activity change, negative = inhibition",[6],-4.43% [at 11.4 µM]
same,Potency,[7],inactive
same,"activity, negative = inhibition",[16],46.1% [at 11.4 µM]
same,Potency,[14],inactive
same,Potency,[15],inactive
CC[C@H](C)C(=O)O[C@H]1CCC=C2C=C[C@H](C)[C@H](CC[C@@H]3C[C@H](O)CC(=O)O3)[C@H]21,Potency,[1],31.6 µM (active)
same,Potency,[4],> 46 µM
same,Potency,[5],> 46 µM
same,Potency,[6],inactive
same,outcome,[8],inactive
same,Potency,[17],inactive
same,Potency,[9],inactive
same,outcome,[10],inactive
same,outcome,[11],inactive
same,outcome,[12],inactive
same,Potency,[13],inactive
same,Potency,[14],inactive
same,Potency,[15],inactive
N[C@H](Cc1ccccc1)C(=O)O,Potency,[14],inactive
same,Potency,[15],inactive
C[C@H]1C=C2C=C[C@H](C)[C@H](CC[C@@H]3C[C@@H](O)CC(=O)O3)[C@H]2[C@@H](OC(=O)[C@@H](C)CCO)C1,Potency,[1],31.6 µM (active)
same,Potency,[5],> 46 µM
same,Potency,[6],inactive
same,Potency,[17],inactive
same,Potency,[13],inactive
same,Potency,[14],inactive
same,Potency,[15],inactive
CC(C)[C@H](CO)Nc1nc(Nc2cc(N)cc(Cl)c2)c2ncn(C(C)C)c2n1,Potency,[4],> 46 µM
same,Potency,[5],> 46 µM
same,Potency,[6],inactive
same,Potency,[13],inactive
same,Potency,[14],inactive
same,Potency,[15],inactive
O=C1CC[C@H](N2C(=O)c3ccccc3C2=O)C(=O)N1,Potency,[1],inactive
same,"activity change, negative = inhibition",[2]; at 17.2 µM (top of the series),-1.74%
same,"activity change, negative = inhibition",[2]; at 38 µM (top of the series),-10.1%
same,"activity, negative = inhibition",[3]; at 17.2 µM (top of the series),3.42%
same,"activity, negative = inhibition",[3]; at 38 µM (top of the series),-18.4%
same,Potency,[4],> 46 µM and > 20.6 µM
same,Potency,[5],> 46 µM and > 20.6 µM
same,Potency,[6],inactive
same,Potency,[7],inactive
same,outcome,[8],inactive
same,Potency,[18],inactive
same,Potency,[16],inactive
same,Potency,[9],inactive
same,outcome,[10],inactive
same,outcome,[11],inactive
same,outcome,[12],inactive
same,Potency,[19],inactive
same,Potency,[13],inactive
same,Potency,[14],inactive
same,Potency,[15],inactive
